Test results from publication PMC10726135, “HNF4α isoforms regulate the circadian balance between carbohydrate and lipid metabolism in the liver”.
The full ranking holds about 18,000 sequences; the median of “log2 normalized intensity” is about 0.39, and the highest 2% start at about 6.6. Shown is part of a subset that was picked to be rich in the highest values.

Target: T1, HNF4alpha2 (COS-7 nuclear extract) (Homo sapiens, UniProt P41235 1-474)
T1 sequence: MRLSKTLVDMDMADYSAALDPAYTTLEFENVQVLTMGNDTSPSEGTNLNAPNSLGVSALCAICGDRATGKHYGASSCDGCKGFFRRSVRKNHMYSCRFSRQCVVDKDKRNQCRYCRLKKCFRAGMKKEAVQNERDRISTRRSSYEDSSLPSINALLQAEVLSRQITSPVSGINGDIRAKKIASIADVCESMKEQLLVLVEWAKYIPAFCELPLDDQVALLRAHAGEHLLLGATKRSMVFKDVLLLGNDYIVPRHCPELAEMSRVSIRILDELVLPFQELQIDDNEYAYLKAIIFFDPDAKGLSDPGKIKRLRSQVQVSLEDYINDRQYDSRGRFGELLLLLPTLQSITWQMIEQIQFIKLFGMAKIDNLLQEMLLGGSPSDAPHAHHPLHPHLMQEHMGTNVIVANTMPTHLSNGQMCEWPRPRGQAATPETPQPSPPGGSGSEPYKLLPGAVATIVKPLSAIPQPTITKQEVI
Experiment: protein-binding microarray; COS-7 nuclear extract on double-stranded Agilent 4x180k PBM; binding buffer, salt, pH and temperature not given in the material; high values mean tight binding
Settings: chain copies: 2; label: 3' end of strand 1 on the slide; dsDNA, one strand shown
Outline: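 Binding signal is the background-corrected, normalized gProcessedSignal calculated by Agilent software. It was measured by applying nuclear extracts of COS-7 cells transiently transfected with a human HNF4α isoform expression vector to a custom Agilent SurePrint G3 4x180k array of ~44,000 double-stranded ~60-nt test sequences in quadruplicate, then imaging bound HNF4α on an Agilent G2565CA scanner at 2-µm resolution.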

Row | Sequence | binding signal [log2 normalized intensity]
1 | ATGTCTCCAGAAACCAACCTTTGATCATTCGCCTAGGGAGATTAGAGTATCGGTCGA | 4.87
2 | GTTCCGCGGTCCGCAGCGCTGGTGGCTGCAGCCTAGGGAGATTAGAGTATCGGTCGA | -0.919
3 | TTTTTTTTCTTAATTGCCCTTTGCCCTTTGGCCTAGGGAGATTAGAGTATCGGTCGA | 8.54
4 | TATCCCTGGAGCCTTAGAAGATGACCTTTTGCCTAGGGAGATTAGAGTATCGGTCGA | 5.59
5 | CATCTTTGAAGAGCACAGGGTCAGCAGATCGCCTAGGGAGATTAGAGTATCGGTCGA | 1.17
6 | TAACGGTGAGGGAGGAGACTTTGACCTCTGGCCTAGGGAGATTAGAGTATCGGTCGA | 6.61
7 | GCAGAGGCTGCAGAGGTTTCGCAAGGACGTGCCTAGGGAGATTAGAGTATCGGTCGA | -0.792
8 | TGCTCCAGTAAAAGCTCTACCTGACCTCCCGCCTAGGGAGATTAGAGTATCGGTCGA | 2.94
9 | TTGAACCTTGGGTCTGTAATCTCACAACTCGCCTAGGGAGATTAGAGTATCGGTCGA | 1.47
10 | AAAAAAAAAAATTACTGACCCTTGCACTGTGCCTAGGGAGATTAGAGTATCGGTCGA | 4.58
11 | ACCTTTGTCCTCATTGAGCCCTCCCCTTGTGCCTAGGGAGATTAGAGTATCGGTCGA | 4.33
12 | ATGAGATACCCATTCACATGACCTTTGTCCGCCTAGGGAGATTAGAGTATCGGTCGA | 8.34
13 | ATTTTCCCACTTGTATGTCCAAGGGTCACTGCCTAGGGAGATTAGAGTATCGGTCGA | 4.44
14 | CTGCTTTTATGACCTTTGACTGCAGAAGATGCCTAGGGAGATTAGAGTATCGGTCGA | 5.27
15 | ATGTGGTATTAACATGTAAATATGACCTTTGCCTAGGGAGATTAGAGTATCGGTCGA | 7.12
16 | CTCACAGAGTGGAGTCTTCCGTTTGATAGAGCCTAGGGAGATTAGAGTATCGGTCGA | -0.436
17 | TGGGCTCCTGCCTTGGAGAAGTGAACTTTGGCCTAGGGAGATTAGAGTATCGGTCGA | 4.34
18 | CAGAGCTGTCGTCCCAGGGCAAAGGTCACCGCCTAGGGAGATTAGAGTATCGGTCGA | 7.59
19 | CTGAATGGAATGAAGATACTGGATAACCTTGCCTAGGGAGATTAGAGTATCGGTCGA | 0.695
20 | CCTCCTCTCTGGGTCAAAGGTCATCGCACCGCCTAGGGAGATTAGAGTATCGGTCGA | 7.54
21 | CGCTCTGAGTGACCTTTCACCCGCGCCCAGGCCTAGGGAGATTAGAGTATCGGTCGA | 5.48
22 | GGGGGTAAAGTGGATTGCTGGCCTTTTATCGCCTAGGGAGATTAGAGTATCGGTCGA | 0.814

Row | Sequence | binding signal [log2 normalized intensity]
23 | AGAATCATCTTTGAGCTGGATGACCTTTGTGCCTAGGGAGATTAGAGTATCGGTCGA | 7.46
24 | GTGATGACCCCATACTTCAGCAATTTCTTAGCCTAGGGAGATTAGAGTATCGGTCGA | 1.12
25 | ACAGCAGTGGACTTTGACCTTGGCACTGAAGCCTAGGGAGATTAGAGTATCGGTCGA | 9.07
26 | CCCGGCAGCCCTGCTCCCCGCCTTGGCCTCGCCTAGGGAGATTAGAGTATCGGTCGA | 1.56
27 | CTTTGAGAAAGCAAAGTCCCTGGGGACAGGGCCTAGGGAGATTAGAGTATCGGTCGA | -0.0595
28 | TAGATAAGAGCTGAGGAAGTGCTGACCTTTGCCTAGGGAGATTAGAGTATCGGTCGA | 5.77
29 | AAGTGGTATCCTGCAGTCAGTCTGATTGGTGCCTAGGGAGATTAGAGTATCGGTCGA | 0.556
30 | GAGGAGAGAGTAAATAATTGATGAAACAGGGCCTAGGGAGATTAGAGTATCGGTCGA | -0.991
31 | GCCACCTTGGTGAGAGATTAAACATGCTCTGCCTAGGGAGATTAGAGTATCGGTCGA | 0.469
32 | CCCCATGATGATAGCAAACACGATTGGATGGCCTAGGGAGATTAGAGTATCGGTCGA | 0.412
33 | CATGGGCTGTCACCTTTACCCCCACTCTCCGCCTAGGGAGATTAGAGTATCGGTCGA | 4.46
34 | TGCACAACGACCCTTGCTCTGTTTTCTGACGCCTAGGGAGATTAGAGTATCGGTCGA | 1.89
35 | GCATCAGGGTCCACAAGGGTTTAAATCTGAGCCTAGGGAGATTAGAGTATCGGTCGA | 1.03
36 | TCTCTGGGTCAAAGGTCATCGCACCGGCAGGCCTAGGGAGATTAGAGTATCGGTCGA | 7.15
37 | TTGTTCAATAAGCAATACATTGAACTTTGAGCCTAGGGAGATTAGAGTATCGGTCGA | 7.41
38 | GCCATCTGGTGGACTTTGCTCTGCTCATTTGCCTAGGGAGATTAGAGTATCGGTCGA | 6.26
39 | TACTTTGCTTCCAAGTTATGCAGACCTTTGGCCTAGGGAGATTAGAGTATCGGTCGA | 2.14
40 | CACACACACACAGCATTCCATTCATTTTAGGCCTAGGGAGATTAGAGTATCGGTCGA | -0.727
41 | ACCACATTCTCACCACTAGGAAACTGACCTGCCTAGGGAGATTAGAGTATCGGTCGA | 3.23
42 | TTCCTGCATTAACATCAACATGGACTTTGAGCCTAGGGAGATTAGAGTATCGGTCGA | 8.62
43 | CCCTTTGGCCTTTCTAATTATTTACAGGGAGCCTAGGGAGATTAGAGTATCGGTCGA | 0.82
